aSyn UTR act – Activators working through SNCA 5'UTR binding (MLPCN); alpha-synuclein 5'UTR reporter, activators screen; activity score, % (tested at 7.5 µM), hits read low; 300,000 tested, 7.1% active; in the data active = activity score below about -60%
Numbers without * were called inactive. These entries were drawn from the full list.

SMILES | aSyn UTR act
CCN1CCN(c2ncnc3c2cnn3-c2ccc(Cl)cc2)CC1 | -63*
Cc1cc(C)nc(Nc2nc3ccccc3o2)n1 | -70*
N/C(=N\OC(=O)c1ccco1)c1ccccn1 | -119*
c1ccc(COc2ccc(OCCCN3CCCC3)cc2)cc1 | 55
O=C(N/N=C/c1ccco1)Nc1ccccc1 | -130*
Cc1cccc(C(=O)NNC(=O)c2ccccc2O)c1 | -76*
CCOc1ccc(NC(=O)Nc2cccc(C(=O)O)c2)cc1 | 108
C(#Cc1ccccc1)Cn1nnc2ccccc21 | -98*
Fc1ccc(-n2ncc3c(SCc4cccnc4)ncnc32)cc1 | -138*
Cc1ccnc(NC(=O)COc2ccc(Cl)cc2)n1 | -83*
CN(C)/C=C/C(=O)/C=C/c1ccc(Cl)cc1 | -180*
O=C(N/N=C/c1ccc(OCc2ccccc2)cc1)c1ccco1 | -103*
Cc1ccc(Nc2nc(C)c(CCC(C)C)c(=O)[nH]2)cc1 | -94*
COc1cccc(NC(=O)c2oc3ccccc3c2NC(C)=O)c1 | -121*
C/C(CC(=O)Nc1ccc(F)cc1F)=N\NC(=O)C(=O)N1CCCCC1 | -68*
O=C(CCl)c1ccc2c(c1)CCN2C(=O)C1CC1 | -94*
O=C(c1ccc2nc(N3CCCCC3)sc2c1)N1CCN(c2ccccn2)CC1 | -112*
O=C(NC1CCCCCC1)c1ccc(CN2CCOCC2)cc1 | -122*
Oc1ccc(/C=C/c2ccc3cccc(O)c3n2)cc1Br | -200*
CCOc1cccc(C(=O)NC(=S)Nc2cccnc2)c1 | -142*
Cc1ccc2nc(N/C(=N/S(=O)(=O)c3ccc(F)cc3)c3ccccc3)sc2c1 | -107*
N/C(=N\OC(=O)Cc1cccs1)c1ccccc1 | -214*
COc1ccc(C(=O)NC(=S)NC(C)(C)C)cc1Br | -158*
C=C(C)C(=O)Nc1nnc(-c2cccs2)s1 | -94*
COC(=O)c1ccc(CSc2nc3ccccc3s2)o1 | -83*
SMILES | aSyn UTR act
CCOc1ccc(NC(=O)c2oc3ccccc3c2NC(=O)CC)cc1 | -123*
COc1ccc(-n2nc3cc(C)c(N)cc3n2)cc1Cl | -142*
CCn1c(C)csc1=NC(=O)c1ccccc1O | -249*
COc1cc(CNc2ccccc2SC)ccc1O | -72*
COc1ccc(-c2csc(Nc3cccc(C)n3)n2)cc1 | -232*
O=[N+]([O-])c1cc(-c2cnc3ccccc3n2)ccc1Oc1ccc(Cl)cc1 | -65*
COc1ccc(Cc2nc3ccc(C(=O)NCCCSC)cc3o2)cc1OC | -99*
Cc1cccc(OCCCC(=O)Nc2ccc(N(C)C)cc2)c1 | -88*
O=C(O)C(=O)/C(=C\c1ccc([N+](=O)[O-])cc1)c1ccc2ccccc2n1 | -88*
O=C(Nc1nc(=O)c2ccccc2s1)c1ccc(F)cc1 | -264*
COC(=O)c1c(NC(=O)c2cccnc2)sc(C(=O)N(C)C)c1C | -84*
CC(=O)c1ccc(OC(C)c2nc3ccccc3s2)cc1 (stereo unspecified) | -89*
N#C/C(=C(/O)c1ccc(F)cc1)c1nc2ccccc2s1 | -136*
COc1ccc(C)cc1Nc1c2c(nc3ccccc13)CCC2 | 68
COc1cccc(-c2nc3ccc(C(=O)N4CCCC(O)C4)cc3o2)c1 (stereo unspecified) | -91*
Cc1cc(N)c(-n2cc3c(=O)n(C)c(=O)n(C)c3c2)cc1C | -134*
CC(=O)C1CCCN(C(=O)c2ccc3oc(CCc4ccccc4)nc3c2)C1 (stereo unspecified) | -94*
O=c1cc(-c2ccc(O)cc2)oc2ccc(O)cc12 | -151*
O=C(Nc1cccc(-c2nc3ccccc3o2)c1)c1ccc(N2C(=O)C3C4C=CC(C4)C3C2=O)cc1 (stereo unspecified) | 88
COc1ccc(OCC(=O)Nc2cccc(-c3nc4ccccc4[nH]3)c2)cc1 | -159*
Cc1ccnc(SCC(=O)N2CCc3ccccc32)n1 | -87*
Cc1cccc(-n2ncc3c(N4CCOCC4)ncnc32)c1 | 77
COc1ccc(/C=C/c2ccc3c(Br)ccc(O)c3n2)cc1 | -151*
O=C(Nc1cccc(F)c1)c1ccc(Br)o1 | -66*
Nc1ccc(-c2nc3ccccc3s2)cn1 | -110*
SMILES | aSyn UTR act
CC(C)(C)C(=O)CSc1ncnc2c1cnn2-c1ccccc1 | -162*
COc1ccc2oc(=O)c(C(=O)Nc3ccccc3C)cc2c1 | -199*
CC(=O)c1ccc(NC(=O)c2ccc3snnc3c2)cc1 | -119*
Cc1cc(C)nc(N/N=C/c2ccccc2Cl)n1 | -88*
O=Cc1sc(Nc2ccccc2)nc1Cl | -117*
O=C(CNc1ccccc1OC(F)F)N1CCc2ccccc21 | -289*
Cc1cc(N/N=C/c2ccc(O)cc2O)nc(-n2nc(C)cc2C)n1 | 72
N#Cc1ccc(C(=O)NC2=NCCS2)cc1 | -141*
O=C(Cc1cccc2ccccc12)Nc1ccc2c(c1)C(=O)NC2=O | -65*
Cc1ccc(OCCn2nnc3ccccc32)cc1C | -200*
CC(=O)Nc1ccc(-c2cn3c(n2)SCC3)cc1 | -83*
O=C(NCCO)c1ccc2c3n(nc2c1)-c1ccccc1CO3 | -105*
O=C(N/N=C/c1ccncc1)c1nc2ccccc2c(=O)[nH]1 | -66*
COc1ccc(-c2cc3nc4ccccc4n3c(N)c2C#N)cc1 | -128*
COc1ccc(OC)c(NC(=O)/C=C/c2ccccc2[N+](=O)[O-])c1 | -84*
N#CC1=C2Sc3ccccc3N2CCCC1=O | -171*
COc1ccc(C(=O)/C=C/Nc2cc(C)on2)cc1 | -94*
O=C(/C=C/Nc1cccc(C(F)(F)F)c1)c1ccco1 | -174*
O=[N+]([O-])c1ccccc1CSc1nc2ccccc2o1 | -193*
NC(=O)Cn1nnc(-c2ccc(NC(=O)c3ccc(F)cc3)cc2)n1 | -73*
COc1ccc(/C=C2/SC(=S)N(CC(=O)O)C2=O)cc1OCc1ccc(Cl)cc1 | -132*
N/C(=N\OC(=O)c1ccncc1)c1cccc([N+](=O)[O-])c1 | -70*
N#Cc1ccccc1NC(=O)COC(=O)c1ccc2c(c1)OCCO2 | -130*
Cc1ccc(CNC(=O)c2ccc([N+](=O)[O-])o2)cc1 | -70*
COc1ccccc1C(=O)Nc1nc2ccccc2[nH]1 | 100
SMILES | aSyn UTR act
O=C(/C=C/c1cccc(Cl)c1)Nc1ccncc1 | -112*
CCCOc1ccccc1/C=C(\C#N)C(=O)Nc1cccnc1 | -85*
Clc1ccc(-c2cc(CN3CCOCC3)no2)cc1 | -148*
COc1cc(/C=N/Nc2nc3ccccc3[nH]2)ccc1O | -270*
O=C(NCCC1=CCCCC1)c1coc(=O)c(Br)c1 | -65*
CCOc1ccc(N(CC(=O)Nc2ccccc2C)S(=O)(=O)c2c(C)noc2C)cc1 | 59
CCOC(=O)c1ccc(NC(=O)N2CCc3ccccc32)cc1 | -189*
O=C(NC(=S)NCCO)c1sc2ccccc2c1Cl | -143*
N/C(=N\OC(=O)/C=C/c1ccccc1Cl)c1ccncc1 | -126*
COCC(=O)Nc1c(C(=O)Nc2ccccc2OC)oc2ccccc12 | -147*
COc1ccc(C2C(C#N)=C(N)N(c3ccccc3)C3=C2C(=O)CCC3)cc1Cn1cc([N+](=O)[O-])cn1 (stereo unspecified) | 58
COC(=O)c1cc(/C=C/c2ccccc2)[nH]n1 | -117*
COc1cc(C)c(Cl)c(C)c1S(=O)(=O)NC1CC(C)(C)NC(C)(C)C1 | -160*
O=C(Nc1cccnc1Cl)c1noc2c1CCc1ccccc1-2 | -124*
COc1ccc(-c2csc(NC(=O)C3=COCCO3)n2)c(OC)c1 | -86*
COC(=O)c1ccc2nc(-c3cccc(N)c3)cn2c1 | 61
CCn1ncc(Br)c1C(=O)Nc1cc(C)cc(C)c1 | -71*
CCOc1ccc(NC(=O)CCC(=O)NNC(=O)COc2ccc(C)cc2Br)cc1 | -77*
CCC(C)NC(=S)Nc1ccc2nc(N3CCN(CC)CC3)cc(C)c2c1 (stereo unspecified) | -95*

Bioassay records as filed in PubChem.
